These results are taken from the supplement of paper PMC4723716.

For the assay, the system named is Plasmodium falciparum NF54 stage V gametocytes. The assay can be described thus: viability index relative to DMSO control (fraction); higher = less gametocyte killing. The conditions noted are these: 2.5 µM, library set: Broad Institute DOS, incubation time: 72 h. A digest of the protocol:
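Gametocytes (P. falciparum NF54, stage V) were treated with compound at 2.5 µM for 72 hr at 37°C in low oxygen, in serum-free medium at 0.75% gametocytemia and 1.25% hematocrit. Counts of 20–70 µm2 red particles, taken from one field per well after MitoTracker Red CMXRos with saponin, were divided by the plate mean of solvent-only wells. This ratio is the viability index.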

Molecules are shown by their SMILES. ± gives the uncertainty stated by the source. Over roughly 9,900 compounds, “viability index relative to DMSO control” has its median near 1; the lowest 2% begin near 0.85. Shown is part of a subset that was picked to be rich in the lowest values.

In turn, `O=C(C[C@H]1C[C@H]2c3cc(NS(=O)(=O)c4ccc(F)cc4)ccc3O[C@H]2[C@H](CO)O1)N1CCc2ccccc2C1` had a viability index of 0.861 ± 0.059.
With `C[C@@H]1CCn2nncc2COC[C@H]2CCCN2C1=O` the figure was 1.04 ± 0.058; with `O=S(=O)(c1ccccc1)N1CCCCN2[C@H](C1)[C@@H](c1ccc(C#CC3CCCC3)cc1)[C@@H]2CO`, 0.907 ± 0.07.
With `O=S(=O)(c1ccccc1)N1CCCCN2[C@H](CO)[C@H](c3ccc(C#CC4CCCC4)cc3)[C@H]2C1` the figure was 0.8253 ± 0.0077.
With `O=S(=O)(c1ccccc1)N1CCCCN2[C@H](C1)[C@H](c1ccc(C#CC3CCCC3)cc1)[C@@H]2CO` the figure was 1.03 ± 0.031; with `O=S(=O)(c1ccccc1)N1CCCCN2[C@H](CO)[C@@H](c3ccc(C#CC4CCCC4)cc3)[C@@H]2C1`, 1.01 ± 0.026.
The molecule `O=S(=O)(c1ccccc1)N1CCCCN2[C@H](CO)[C@@H](c3ccc(C#CC4CCCC4)cc3)[C@H]2C1` came in with a viability index of 1.03 ± 0.056.
`O=S(=O)(c1ccccc1)N1CCCCN2[C@@H](CO)[C@@H](c3ccc(C#CC4CCCC4)cc3)[C@@H]2C1` returned a viability index of 0.8429 ± 0.006.
On to `O=C(CN1CCOCC1)N1[C@H](CO)[C@H]2c3ccccc3NC[C@H]21`, for which the viability index was determined as 1 ± 0.088.
The molecule `C[C@H]1CN([C@@H](C)CO)C(=O)c2cc(NC(=O)Nc3cccc4ccccc34)ccc2O[C@@H]1CN(C)S(=O)(=O)c1cccs1` returned a viability index of 1.06 ± 0.026.
Turning to `CN(C)C(=O)c1cccc(-c2ccc3c(c2)[C@H]2[C@H](CCN2C(=O)c2cnccn2)[C@H](CO)N3)c1`, the viability index came out at 1.1 ± 0.035.
The molecule `COc1ccccc1CN1CC[C@@H]2[C@H](CO)Nc3ccc(-c4cccc(C(=O)N(C)C)c4)cc3[C@@H]21` had a viability index of 0.841 ± 0.072.
Molecule `COc1ccccc1CN1CC[C@@H]2[C@H]1c1cc(C3=CCCCC3)ccc1N[C@@H]2CO` gave a viability index of 0.8126 ± 0.0046.
Molecule `OC[C@@H]1Nc2ccc(C3=CCCCC3)cc2[C@@H]2[C@H]1CCN2Cc1nccs1` had a viability index of 1.06 ± 0.059.
`COc1ccccc1CN1CC[C@@H]2[C@H]1c1cc(-c3cccc(C(=O)N(C)C)c3)ccc1N[C@@H]2CO` gave a viability index of 1.09 ± 0.028.
For `CN(C)C(=O)c1cccc(-c2ccc3c(c2)[C@H]2[C@H](CCN2Cc2nccs2)[C@@H](CO)N3)c1`, the viability index came out at 1.18 ± 0.023.
With `CN(C)C(=O)c1cccc(-c2ccc3c(c2)[C@H]2[C@H](CCN2C(=O)c2cnccn2)[C@@H](CO)N3)c1` the figure was 1.16 ± 0.02; with `CN(C)C(=O)c1cccc(-c2ccc3c(c2)[C@H]2[C@H](CCN2Cc2nccs2)[C@H](CO)N3)c1`, 0.818 ± 0.014; with `CN(C)C(=O)c1cccc(-c2ccc3c(c2)[C@@H]2[C@@H](CCN2C(=O)c2cnccn2)[C@@H](CO)N3)c1`, 1.12 ± 0.032.
With `CN(C)C(=O)c1cccc(-c2ccc3c(c2)[C@@H]2[C@@H](CCN2C(=O)c2cnccn2)[C@H](CO)N3)c1` the figure was 1.17 ± 0.072; with `COc1ccccc1-c1ccc2c(c1)[C@H]1[C@H](CCN1Cc1ccccc1F)[C@@H](CO)N2`, 1.02 ± 0.035; with `CN(C)C(=O)c1cccc(-c2ccc3c(c2)[C@@H]2[C@@H](CCN2Cc2nccs2)[C@@H](CO)N3)c1`, 0.785 ± 0.07.
With `C[C@H]1CCCCO[C@H](CN(C)C(=O)Nc2ccc(C(F)(F)F)cc2)[C@@H](C)CN([C@@H](C)CO)C(=O)c2cc(NS(=O)(=O)c3cn(C)cn3)ccc2O1` the figure was 1.01 ± 0.013.
On to `CO[C@H]1CN(C)C(=O)c2ccc(NS(C)(=O)=O)cc2OC[C@H](C)N(CC2CC2)C[C@@H]1C`, for which the viability index was 1.03 ± 0.087.
With `CO[C@@H](CN(C)Cc1nccs1)[C@@H](C)CN([C@@H](C)CO)S(=O)(=O)c1ccc(F)cc1` the figure was 1.04 ± 0.0028; with `COCC(=O)Nc1ccc2c(c1)[C@@H]1C[C@@H](CC(=O)NCc3ccc4c(c3)OCO4)O[C@@H](CO)[C@@H]1O2`, 1.01 ± 0.047.
With `N#C[C@@H]1[C@H](c2ccccc2C2=CCCCC2)[C@H](CO)N1C(=O)CN1CCOCC1` the figure was 1.17 ± 0.13.
With `N#C[C@H]1[C@@H](c2ccc(-c3cccnc3)cc2)[C@@H](CO)N1C(=O)C1CCOCC1` the figure was 1.07 ± 0.031.
Molecule `C[C@@H]1CCCCO[C@@H](CN(C)C(=O)CCC(F)(F)F)[C@H](C)CN([C@@H](C)CO)C(=O)c2cc(NC(=O)C3CCCCC3)ccc2O1` gave a viability index of 1.13 ± 0.072.
In the case of `Cc1ccccc1S(=O)(=O)N1C[C@@H]2N[C@H](C1)[C@@H]2c1ccc(/C=C/c2ccccc2)cc1`, the viability index amounted to 0.771 ± 0.028.
In turn, `COc1ccc(-c2ccc([C@@H]3[C@@H]4CN(S(=O)(=O)c5ccccc5C)C[C@H]3N4)cc2)cc1` came in with a viability index of 0.713 ± 0.11.
The molecule `O=S(=O)(c1ccc(F)cc1)N1C[C@@H]2N[C@H](C1)[C@H]2c1ccc(/C=C/c2ccccc2)cc1` yielded a viability index of 1.04 ± 0.055.
For the molecule `Cc1ccccc1S(=O)(=O)N1C[C@@H]2N[C@H](C1)[C@H]2c1ccc(/C=C/c2ccccc2)cc1`, the viability index is 1 ± 0.048.
With `COc1ccc(-c2ccc([C@H]3[C@@H]4CN(S(=O)(=O)c5ccccc5C)C[C@H]3N4)cc2)cc1` the figure was 0.916 ± 0.068; with `C/C=C/c1ccc([C@@H]2[C@@H]3CN(S(=O)(=O)c4ccccc4F)C[C@H]2N3)cc1`, 0.904 ± 0.016; with `Cc1ccccc1S(=O)(=O)N1C[C@@H]2N[C@H](C1)[C@@H]2c1ccc(-c2cccc(C#N)c2)cc1`, 0.903 ± 0.018.
